Results reported in the supplement of paper PMC8975748.
Counter-ions that a name gives are not always drawn.

These compounds were tested on Saccharomyces cerevisiae BY4741 SeMeCo community (assay: z-score of subpopulation abundance vs DMSO median, subpopulation auxotrophic for H; higher = larger share of this subpopulation than in DMSO controls). Conditions: 10 µM; 24 h; SM minimal medium; subpopulation (auxotrophy): H.
Experimental: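 Fluorescent four-plasmid SeMeCo (self-establishing metabolically cooperating S. cerevisiae BY4741 community; plasmids pH-mRuby2, pL-mWasabi, pU-eCFP, pM-TagRFP657) was grown 24 h in minimal SM medium with each Selleck FDA-approved drug at 10 µM in 384-well plates. Cells were fixed and imaged by high-content confocal microscopy. For each auxotrophic subpopulation (and the prototroph), a z-score gives the deviation from the DMSO vehicle-control population median.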

Row | SMILES | z-score of subpopulation abundance
1 | CN1CCC(=C2c3ccccc3CCc3sccc32)CC1 [Pizotifen Malate] | -0.02
2 | CC(=O)[C@H]1CC[C@H]2[C@@H]3CC=C4C[C@@H](O)CC[C@]4(C)[C@H]3CC[C@]12C [Pregnenolone] | -0.46
3 | C=CC(C)(O)CCC=C(C)C (stereo not given) [Linalool] | -0.37
4 | O=c1ccc2ccc(OCCCCN3CCN(c4cccc5sccc45)CC3)cc2[nH]1 [Brexpiprazole] | 0.96
5 | COc1ccc(CC2c3cc(OC)c(OC)cc3CC[N+]2(C)CCC(=O)OCCCCCOC(=O)CC[N+]2(C)CCc3cc(OC)c(OC)cc3C2Cc2ccc(OC)c(OC)c2)cc1OC (stereo not given) [Atracurium Besylate] | 0.57
6 | CCCN[C@H]1CCc2nc(N)sc2C1 [Pramipexole dihydrochloride] | -0.35
7 | O=C(c1ccc(F)cc1)C1CCN(CCn2c(=O)[nH]c3ccccc3c2=O)CC1 [Ketanserin] | -0.82
8 | CC(=O)OC(C)C[N+](C)(C)C (stereo not given) [Methacholine chloride] | 0.16
9 | CN(C)[C@@H]1C(=O)C(C(N)=O)=C(O)[C@@]2(O)C(=O)C3=C(O)c4c(O)ccc(Cl)c4[C@@H](O)[C@H]3C[C@@H]12 [Demeclocycline HCl] | 0.67
10 | CN(Cc1cnc2nc(N)nc(N)c2n1)c1ccc(C(=O)N[C@@H](CCC(=O)O)C(=O)O)cc1 [Methotrexate disodium] | 15.3
11 | COC(=O)C1=C(C)NC(C)=C(C(=O)OC(C)C)C1c1cccc2nonc12 (stereo not given) [Isradipine] | -0.09
12 | C#C[C@]1(O)CC[C@H]2[C@@H]3CCC4=CCCC[C@@H]4[C@H]3C(=C)C[C@@]21CC [Desogestrel] | 0.78
13 | C[C@H]1c2cccc(O)c2C(O)=C2C(=O)[C@]3(O)C(O)=C(C(N)=O)C(=O)[C@@H](N(C)C)[C@@H]3[C@@H](O)[C@@H]21 [Doxycycline] | -0.79
14 | NC(=O)c1ncn([C@@H]2O[C@H](CO)[C@@H](O)[C@H]2O)n1 [Ribavirin] | -0.52
15 | Cc1ccc(-c2ncc(Cl)cc2-c2ccc(S(C)(=O)=O)cc2)cn1 [Etoricoxib] | -0.35
16 | CCN1CCN(c2cc3c(cc2F)c(=O)c(C(=O)O)cn3C2CC2)CC1 [Enrofloxacin] | -0.13
17 | Nc1nc2c(ncn2COCCO)c(=O)[nH]1 [Aciclovir] | -0.28
18 | Cc1onc(-c2ccccc2)c1C(=O)N[C@@H]1C(=O)N2[C@@H]1SC(C)(C)[C@@H]2C(=O)O [Oxacillin sodium monohydrate] | -0.05
19 | NC[C@@H]1O[C@H](O[C@H]2[C@@H](O)[C@H](O[C@@H]3[C@@H](O)[C@H](N)C[C@H](N)[C@H]3O[C@H]3O[C@H](CN)[C@@H](O)[C@H](O)[C@H]3N)O[C@@H]2CO)[C@H](N)[C@@H](O)[C@@H]1O [Neomycin sulfate] | 0.56
20 | O=C(O)c1cn(-c2ccc(F)cc2)c2cc(N3CCNCC3)c(F)cc2c1=O [Sarafloxacin HCl] | -0.42

Row | SMILES | z-score of subpopulation abundance
21 | Cc1cc(=O)n(-c2ccccc2)n1C [Antipyrine] | -1.04
22 | CCOC(=O)CCC(=O)O[C@H]1[C@H](O[C@@H]2[C@@H](C)[C@H](O[C@H]3C[C@@](C)(OC)[C@@H](O)[C@H](C)O3)[C@@H](C)C(=O)O[C@H](CC)[C@@](C)(O)[C@H](O)[C@@H](C)C(=O)[C@H](C)C[C@@]2(C)O)O[C@H](C)C[C@@H]1N(C)C [Erythromycin Ethylsuccinate] | 1.99
23 | N/C(=N\N=C\c1ccc(Cl)cc1)N/N=C/c1ccc(Cl)cc1 [Robenidine Hydrochoride] | 5.77
24 | CC[C@H]1OC(=O)[C@H](C)[C@@H](O[C@H]2C[C@@](C)(OC)[C@@H](O)[C@H](C)O2)[C@H](C)[C@@H](O[C@@H]2O[C@H](C)C[C@H](N(C)C)[C@H]2O)[C@](C)(O)C[C@@H](C)[C@@H]2N[C@@H](COCCOC)O[C@H]([C@H]2C)[C@]1(C)O [Dirithromycin] | -0.21
25 | C#C[C@]1(O)CC[C@H]2[C@@H]3CCC4=CCCC[C@@H]4[C@H]3CC[C@@]21C [Lynestrenol] | 0.16
26 | Nc1ccc(/N=N/c2ccccc2)c(N)n1 [Phenazopyridine HCl] | 1.88
27 | CC[C@@]1(O)C(=O)OCc2c1cc1n(c2=O)Cc2cc3cc(O)ccc3nc2-1 [Hydroxy Camptothecine] | 3.18
28 | CCc1c2c(nc3ccc(OC(=O)N4CCC(N5CCCCC5)CC4)cc13)-c1cc3c(c(=O)n1C2)COC(=O)[C@]3(O)CC [Irinotecan HCl Trihydrate] | 0.65
29 | CSCC1CN(/N=C/c2ccc([N+](=O)[O-])o2)C(=O)O1 (stereo not given) [Nifuratel] | 5.51
30 | C#CCN[C@@H]1CCc2ccccc21 [Rasagiline] | -0.48
31 | CC(=O)N1CCN(c2ccc(OCC3COC(Cn4ccnc4)(c4ccc(Cl)cc4Cl)O3)cc2)CC1 (stereo not given) [Ketoconazole] | 0.08
32 | NNc1nncc2ccccc12 [Hydralazine HCl] | -1.09
33 | O=C1N=C(O)NC1(c1ccccc1)c1ccccc1 [Phenytoin Sodium] | -0.03
34 | C#C[C@]1(O)CC[C@H]2[C@@H]3CCC4=CC(=O)CC[C@@H]4[C@H]3C(=C)C[C@@]21CC [Etonogestrel] | 0.15
35 | CN[C@H](CC(C)C)C(=O)N[C@H]1C(=O)N[C@@H](CC(N)=O)C(=O)N[C@H]2C(=O)N[C@H]3C(=O)N[C@H](C(=O)N[C@H](C(=O)O)c4cc(O)cc(O)c4-c4cc3ccc4O)[C@H](O)c3ccc(c(Cl)c3)Oc3cc2cc(c3O[C@@H]2O[C@H](CO)[C@@H](O)[C@H](O)[C@H]2O[C@H]2C[C@](C)(N)[C@H](O)[C@H](C)O2)Oc2ccc(cc2Cl)[C@H]1O [Vancomycin HCl] | -0.1
36 | Nc1nc2[nH]cc(CCc3ccc(C(=O)N[C@@H](CCC(=O)O)C(=O)O)cc3)c2c(=O)[nH]1 [Pemetrexed] | 5.02
37 | CCCCCCCCCCCCCCCCCCOP(=O)([O-])OC1CC[N+](C)(C)CC1 [Perifosine (KRX-0401)] | 3.48
38 | O=C(O)CCC(=O)Nc1ccc(S(=O)(=O)Nc2nccs2)cc1 [Succinylsulfathiazole] | -1.14
39 | CCCCNC(=O)NS(=O)(=O)c1ccc(C)cc1 [Tolbutamide] | -0.84
40 | Clc1ccc(CCC(Cn2ccnc2)Sc2c(Cl)cccc2Cl)cc1 (stereo not given) [Butoconazole nitrate] | 30.8
